These results are taken from PubChem BioAssay.

Experiment [1] can be described thus: growth inhibition of DIPG glioma cells, dose response, cell-based, SU-DIPG-XVII, MIPE5.0, CellTiter-Glo, qHTS (AID 1347060; cut-off not given, nearly all actives have AC50 up to about 26 µM;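 on AC50: cells exposed to compound for 48 hours before viability readout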). Conditions: SU-DIPG-XVII viability, CellTiter-Glo ATP luminescence. On the technique in general: In ATP-based viability assays light output follows the ATP content of the culture.
The nature of experiment [2]: growth inhibition of DIPG glioma cells, dose response, cell-based, SU-DIPG-XIII, MIPE4.0, CellTiter-Glo, qHTS (AID 1347061; cut-off not given, nearly all actives have AC50 up to about 37 µM;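 further: cells exposed to compound for 48 hours before readout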). Conditions: SU-DIPG-XIII viability, CellTiter-Glo ATP luminescence.
Experiment [3] is described as follows: growth inhibition of DIPG glioma cells, dose response, cell-based, JHH-DIPG-1, MIPE4.0, CellTiter-Glo, qHTS (AID 1347062; cut-off not given, nearly all actives have AC50 up to about 27 µM;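 on AC50: cells exposed to compound for two days before readout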). As to conditions: JHH-DIPG-1 viability, CellTiter-Glo ATP luminescence.
Experiment [4] is described as follows: growth inhibition of DIPG glioma cells, dose response, cell-based, SU-DIPG-IV, MIPE4.0, CellTiter-Glo, qHTS (AID 1347063; cut-off not given, nearly all actives have AC50 up to about 30 µM;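 further: compound exposure lasted 48 hours before the viability readout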). As to conditions: SU-DIPG-IV viability, CellTiter-Glo ATP luminescence.
Experiment [5] is described as follows: growth inhibition of DIPG glioma cells, dose response, cell-based, SU-DIPG-XIII, MIPE5.0, CellTiter-Glo, qHTS (AID 1347064; cut-off not given, nearly all actives have AC50 up to about 23 µM;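 on AC50: cells exposed to compound for 48 hours before the viability read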). Conditions: SU-DIPG-XIII viability, CellTiter-Glo ATP luminescence.
Experiment [6] can be described thus: viability loss in pontine glioma line – cell-based, SU-DIPG-XXV, MIPE5.0, CellTiter-Glo, qHTS, dose response (AID 1347065; cut-off not given, nearly all actives have AC50 up to about 26 µM;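 further: cells exposed to compound for 48 hours before ATP readout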). Conditions: CellTiter-Glo ATP luminescence.
Experiment [7] can be described thus: SU-DIPG-VI glioma cell viability, MIPE4.0 library, CellTiter-Glo luminescence, qHTS (AID 1347066; cut-off not given, nearly all actives have AC50 up to about 30 µM;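 further: cells exposed to compound for 48 hours before readout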). Conditions: CellTiter-Glo ATP luminescence.
Experiment [8] can be described thus: JHH-DIPG-1 glioma cell viability, MIPE5.0 library, CellTiter-Glo luminescence, qHTS (AID 1347067; cut-off not given, nearly all actives have AC50 up to about 26 µM;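 further: cells exposed to compound for 48 hours before readout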). As to conditions: JHH-DIPG-1 glioma viability, CellTiter-Glo ATP luminescence.
Experiment [9] can be described thus: SU-DIPG-XXV glioma cell viability, MIPE5.0 library, qHTS (AID 1347068; cut-off not given, nearly all actives have IC50 up to about 30 µM;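 on IC50: cells exposed to compound for 48 hours before viability readout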). For orientation: In qHTS, concentration-response curves come from the screen itself.
Experiment [10] is described as follows: sensitizers of A549 cells to miR-34 induction, primary screen, imaging, A549 dox-inducible miR-34, nuclei and caspase counts (AID 1347080;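 active means compounds whose cell count with miR-34 switched on is under 0.7 times the count with it off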). As to conditions: A549 miR-34 inducible, Hoechst nuclei count, 48 h.
Experiment [11] can be described thus: modifiers of HSF1 nuclear foci, imaging, Selleck Cancer Library (AID 1347162; in the data active means plate-normalised HSF1 focus index below about 0.46). As to conditions: human cells, at 10 µM; SSMD: measured here: HSF1 foci SSMD mean; cell count: measured here: cell number; plate-normalised HSF1 focus index: stronger effect = lower value.
Experiment [12] is described as follows: survival rescue of mitochondrial mutant cells in low glucose, primary screen, MELAS cybrids, Rieske KO mouse fibroblasts, CellTiter-Glo (AID 1508586;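 active means mean z-score across replicates of 1.96 or higher in either the MELAS or the Rieske mutant cell line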;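 further: z relative to plate mean and SD of compound and empty wells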).
Experiment [13] is described as follows: ovarian cancer cell viability with rucaparib, profiling panel, oncology-focused library, rucaparib conditional (AID 1508598). Conditions: patient-derived ovarian cancer cells, CellTiter-Glo viability, 144 h, stronger effect = lower value.

Inconclusive results are not listed. Active and inactive are the calls of the source.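 How the source made its calls, unless noted: active means normalized viability below 100% at a tested concentration; inactive means the rest.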

On to `CC(C)(O)[C@H]1CC[C@@](C)([C@H]2[C@@H](O)C[C@@]3(C)[C@@H]4C[C@H](O[C@@H]5O[C@H](CO)[C@@H](O)[C@H](O)[C@H]5O)[C@H]5C(C)(C)[C@@H](O[C@@H]6OC[C@@H](O)[C@H](O)[C@H]6O)CC[C@@]56C[C@@]46CC[C@]23C)O1`, for which the call in experiment [1], in [2], in experiment [3], in [4], in [5] and in experiment [6] was inactive. Also, the call in [7], in experiment [8] and in experiment [9] was inactive.

A word on the AC50: it is the concentration giving half of the maximal activity seen. By IC50 is commonly meant the concentration needed to halve the response being measured. As to `COc1cc(CCc2cc(NC(=O)c3ccc(N4C[C@@H](C)N[C@@H](C)C4)cc3)n[nH]2)cc(OC)c1`, the concentration at half-maximal activity (AC50) is 0.417 µM (active) in experiment [1]; 8.33 µM (active) in experiment [2]; 18.7 µM (active) in [3]; 16.6 µM (active) in experiment [4]; 0.235 µM (active) in experiment [5]; 0.263 µM (active) in experiment [6]. For the same compound, the AC50 in experiment [7] was 23.5 µM (active); in experiment [8] it was 13.2 µM (active). Further, the 50% inhibitory concentration (IC50) in experiment [9] was 8.33 µM (active).

As for `COc1cc2c(Oc3ccc(-c4cnc(Nc5ccc(F)cc5)n(C)c4=O)cc3F)ccnc2cc1OCCCN1CCOCC1`, the AC50 is 3.32 µM (active) in experiment [1]; 14.8 µM (active) in experiment [2]; 18.7 µM (active) in experiment [3]; 16.6 µM (active) in [4]; 3.72 µM (active) in experiment [5]; 2.09 µM (active) in experiment [6]. Further, the AC50 in experiment [7] is 9.35 µM (active); in experiment [8], 9.34 µM (active). In addition, the IC50 in experiment [9] is 6.61 µM (active).

Broadly, the viability is a read-out of living cells in per cent, often relative to untreated cells. Consider `Cc1ccc(C(=O)Nc2ccc(CN3CCN(C)CC3)c(C(F)(F)F)c2)cc1C#Cc1cnc2cccnn12`, for which the concentration at half-maximal activity (AC50) is 0.59 µM (active) in experiment [1]; 0.418 µM (active) in [2]; 6.62 µM (active) in experiment [3]; 1.18 µM (active) in [4]; 0.661 µM (active) in experiment [5]; 0.833 µM (active) in experiment [6]. In addition, the results for the AC50 in experiment [7] and in experiment [8] were 8.33 µM (active) and 2.35 µM (active), respectively. Further, the half-inhibitory concentration (IC50) in [9] is 2.95 µM (active). In addition, the fold change is 1.36 (inactive) in experiment [10] (stronger effect = lower value, cell number ratio, induced over uninduced) and 1.05 in experiment [10] (measured here: relative caspase fold change +Dox/-Dox). Moreover, the cell count in experiment [10] (measured here: total cells with miR-34 induction, stronger effect = lower value) is 814; in experiment [10] (measured here: total cells without miR-34 induction) it was 597; in experiment [11] it was 7680. Besides, the SSMD in experiment [11] turned out to be 1.5. The plate-normalised HSF1 focus index in experiment [11] is 1.09 (inactive). Further, the z-score in experiment [12] (MELAS cybrid survival, CellTiter-Glo 48 h, stronger effect = higher value) is 1.37 (inactive); in [12] (Rieske KO mouse fibroblast survival, CellTiter-Glo 72 h), -2.78. For the same compound, the viability was 94.7% (active) in experiment [13] (at 0.000305 µM, OCI-C5x cells, with rucaparib 10 µM, 100% = cells with rucaparib alone); 114% (inactive) in experiment [13] (at 0.000305 µM, OCI-C5x cells, without rucaparib); 108% (inactive) in experiment [13] (at 0.000305 µM, OCI-P5x cells, with rucaparib 20 µM, 100% = cells with rucaparib alone); 114% (inactive) in [13] (at 0.000305 µM, OCI-P5x cells, without rucaparib); 98% (active) in [13] (at 0.00122 µM, OCI-C5x cells, with rucaparib 10 µM, 100% = cells with rucaparib alone); 122% (inactive) in [13] (at 0.00122 µM, OCI-C5x cells, without rucaparib). The viability in [13] (at 0.00122 µM, OCI-P5x cells, with rucaparib 20 µM, 100% = cells with rucaparib alone) is 103% (inactive); in [13] (at 0.00122 µM, OCI-P5x cells, without rucaparib), 111% (inactive); in experiment [13] (at 0.00488 µM, OCI-C5x cells, with rucaparib 10 µM, 100% = cells with rucaparib alone) it was 104% (inactive); in experiment [13] (at 0.00488 µM, OCI-C5x cells, without rucaparib), 130% (inactive); in experiment [13] (at 0.00488 µM, OCI-P5x cells, with rucaparib 20 µM, 100% = cells with rucaparib alone), 97% (active); in experiment [13] (at 0.00488 µM, OCI-P5x cells, without rucaparib), 107% (inactive). Besides, the viability was 95.2% (active) in experiment [13] (at 0.0195 µM, OCI-C5x cells, with rucaparib 10 µM, 100% = cells with rucaparib alone); 127% (inactive) in [13] (at 0.0195 µM, OCI-C5x cells, without rucaparib); 102% (inactive) in experiment [13] (at 0.0195 µM, OCI-P5x cells, with rucaparib 20 µM, 100% = cells with rucaparib alone); 89.9% (active) in [13] (at 0.0195 µM, OCI-P5x cells, without rucaparib); 94.7% (active) in experiment [13] (at 0.0781 µM, OCI-C5x cells, with rucaparib 10 µM, 100% = cells with rucaparib alone); 117% (inactive) in [13] (at 0.0781 µM, OCI-C5x cells, without rucaparib). Also, the viability in experiment [13] (at 0.0781 µM, OCI-P5x cells, with rucaparib 20 µM, 100% = cells with rucaparib alone) was 88.1% (active); in experiment [13] (at 0.0781 µM, OCI-P5x cells, without rucaparib) it was 111% (inactive); in [13] (at 0.313 µM, OCI-C5x cells, with rucaparib 10 µM, 100% = cells with rucaparib alone) it was 93.2% (active); in experiment [13] (at 0.313 µM, OCI-C5x cells, without rucaparib) it was 118% (inactive); in experiment [13] (at 0.313 µM, OCI-P5x cells, with rucaparib 20 µM, 100% = cells with rucaparib alone), 44.4% (active); in experiment [13] (at 0.313 µM, OCI-P5x cells, without rucaparib) it was 77.9% (active). Besides, the viability in experiment [13] (at 1.25 µM, OCI-C5x cells, with rucaparib 10 µM, 100% = cells with rucaparib alone) was 58.9% (active); in experiment [13] (at 1.25 µM, OCI-C5x cells, without rucaparib) it was 116% (inactive); in experiment [13] (at 1.25 µM, OCI-P5x cells, with rucaparib 20 µM, 100% = cells with rucaparib alone), 24.3% (active); in experiment [13] (at 1.25 µM, OCI-P5x cells, without rucaparib) it was 28.1% (active); in [13] (at 5 µM, OCI-C5x cells, with rucaparib 10 µM, 100% = cells with rucaparib alone) it was 2.01% (active); in experiment [13] (at 5 µM, OCI-C5x cells, without rucaparib), 3.5% (active). The viability in experiment [13] (at 5 µM, OCI-P5x cells, with rucaparib 20 µM, 100% = cells with rucaparib alone) is 8.21% (active); in [13] (at 5 µM, OCI-P5x cells, without rucaparib), 6.01% (active).
